PubChem BioAssay
Active and inactive are the calls of the source.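 Rule for the calls: active = visually confirmed hit in the image check and inhibition above 20%; inconclusive = visually confirmed hit but inhibition not above 20%; inactive = no visual hit in the image check.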

test: endothelial E-selectin expression blockers – imaging, HUVEC, immunofluorescence, MLSMR starter and 10KST1 sets, primary screen (AID 487); conditions: HUVEC TNFalpha-induced E-selectin immunofluorescence imaging, at 2 µM; inhibition: stronger effect = higher value; nuclei count: measured here: cell number, toxicity;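 for inhibition: signal is fraction of cell area covered by stained E-selectin grains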;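 for nuclei count: 100% = median nuclei count of all wells on the same plate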

Question: Which results are given for `c1ccc(-c2nn3c(Cn4nnc5ccccc54)nnc3s2)nc1`?
Answer: nuclei count: 82.3%; inhibition: 13.7% (inactive)

Question: With `O=C(CSCc1cccs1)N1CCCC1` as the molecule, how does the nuclei count read?
Answer: 87.8%

Question: And the inhibition?
Answer: 18.9% (inactive)

Question: For `CCOc1ccccc1-n1c(SCC(=O)NC(C)CC)nnc1-c1ccoc1C` (stereo not drawn), which nuclei count is on record?
Answer: 121%

Question: And the inhibition?
Answer: -47.9% (inactive)

Question: Which nuclei count does the source give for `CCOC(=O)N1CCC(n2c(=S)[nH]c3cc(OC)c(OC)cc3c2=O)CC1` here?
Answer: 105%

Question: What about the inhibition of the same molecule?
Answer: -6.8% (inactive)

Question: Which nuclei count does the source give for `Cc1ccc(Cn2c(SCCN3CCCCC3)nc3c2c(=O)[nH]c(=O)n3C)cc1` here?
Answer: 100%

Question: And the inhibition?
Answer: 29.9% (inactive)

Question: With `Cc1ccc(Cn2ccc(NC(=O)c3cc(-c4cccs4)on3)n2)cc1` as the molecule, how does the inhibition read?
Answer: -33.4% (inactive)

Question: And the nuclei count?
Answer: 99.3%

Question: Which inhibition does the source give for `Cc1nnc(N2C(=O)C(O)=C(C(=O)c3ccco3)C2c2ccc(F)cc2)s1` (stereo not drawn) here?
Answer: 2.7% (inactive)

Question: And the nuclei count?
Answer: 123%

Question: For `COC(=O)c1cc(=O)nc2sc(-c3cccs3)nn12`, which inhibition is on record?
Answer: -73.7% (inactive)

Question: And the nuclei count?
Answer: 105%

Question: For `CCN(CC)CCCNc1oc(-c2cccc(Cl)c2)nc1C#N`, which nuclei count is on record?
Answer: 112%

Question: What about the inhibition of the same molecule?
Answer: -37.9% (inactive)

Question: With `Cn1c(SCC(=O)O)nnc1C1CCCCC1` as the molecule, how does the nuclei count read?
Answer: 105%

Question: What about the inhibition of the same molecule?
Answer: -65.8% (inactive)

Question: With `CC1CCN(C(=O)CSc2nnc(-c3ccc(S(=O)(=O)N4CCOCC4)cc3)n2C)CC1` as the molecule, how does the inhibition read?
Answer: -169% (inactive)

Question: And the nuclei count?
Answer: 114%

Question: With `COCCn1nnnc1C(c1cccs1)N1CCN(c2cc(C)ccc2C)CC1` (stereo not drawn) as the molecule, how does the nuclei count read?
Answer: 96.9%

Question: And the inhibition?
Answer: -2.6% (inactive)

Question: For `CC1CCc2nn(CC(=O)NCCN3CCOCC3)cc2C1` (stereo not drawn), which nuclei count is on record?
Answer: 97%

Question: What about the inhibition of the same molecule?
Answer: 42.1% (inactive)

Question: Which inhibition does the source give for `CCOC(=O)c1c(C)[nH]c(C(=O)Cn2c(=O)c3c(ncn3CC)n(Cc3ccccc3)c2=O)c1C` here?
Answer: -32.2% (inactive)

Question: And the nuclei count?
Answer: 127%
